Source: PubChem BioAssay (Sanford-Burnham Center for Chemical Genomics)
The list is not random: actives were taken first. Their share in the collection is about 3%.
SENP6 block – inhibitors of human SENP6 protease; Q9GZR1; Recombinant SENP6 catalytic domain, aminoluciferin luminescence; inhibition, % at 10 µM; 1.8% of 330,000 active; AID 2599;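 active = inhibition above about 50% at the single tested dose, limit read from the data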;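 also: plate controls were DMSO wells with enzyme for no effect and DMSO wells lacking enzyme for full effect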
C8 TRAIL sens – sensitizes caspase-8 expressing cells to TRAIL; inhibition (viability loss, TRAIL sensitization), % at 10 µM; NB7+C8 cells + TRAIL, ATPlite viability luminescence; 1% of 360,000 active;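 active = compounds causing at least 50% loss of cell viability in the single-dose screen, relative to plate controls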
SENP8 block-1 – blocks human SENP8 cleavage of Nedd8 substrate; Q96LD8; inhibition, % at 20 µM; 0.64% of 360,000 active; AID 602440; recombinant SENP8, Nedd8 substrate fluorescence; in the data active = inhibition mostly above about 40%, no sharp cut-off; inactive = mostly below about 27%
Target sequence (Q96LD8 whole entry, looked up): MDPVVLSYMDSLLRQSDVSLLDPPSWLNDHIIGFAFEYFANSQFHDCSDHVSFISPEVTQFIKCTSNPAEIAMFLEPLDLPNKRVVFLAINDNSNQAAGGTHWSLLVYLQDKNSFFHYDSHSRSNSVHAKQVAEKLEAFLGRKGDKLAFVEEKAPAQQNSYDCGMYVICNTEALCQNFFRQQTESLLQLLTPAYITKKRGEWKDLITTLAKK
SENP7 inh – SENP7 protease inhibition; recombinant SENP7, Z-RLRGG-aminoluciferin luminescence, 40 min; AID 434973; 1.5% of 330,000 active; inhibition, % at 5 µM;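 active = inhibition above about 50% at the single test dose, limit read from the data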;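 also: plate controls were DMSO with enzyme for no effect and no enzyme buffer wells for full effect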
Target sequence (Q9BQF6 706-1050 limits assumed): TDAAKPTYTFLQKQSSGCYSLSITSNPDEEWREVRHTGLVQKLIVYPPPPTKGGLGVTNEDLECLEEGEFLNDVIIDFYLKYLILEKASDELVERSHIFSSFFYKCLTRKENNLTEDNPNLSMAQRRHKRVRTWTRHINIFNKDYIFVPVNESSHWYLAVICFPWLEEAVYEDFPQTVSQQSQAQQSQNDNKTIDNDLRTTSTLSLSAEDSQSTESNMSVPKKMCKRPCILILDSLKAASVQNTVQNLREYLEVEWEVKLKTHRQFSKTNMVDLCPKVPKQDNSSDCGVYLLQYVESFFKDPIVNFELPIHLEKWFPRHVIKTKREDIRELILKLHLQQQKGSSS
SENP8 block-2 – inhibitors of human SENP8 protease; purified SENP8, Z-RLRGG-aminoluciferin cleavage, luminescence; AID 2540; 1.2% of 330,000 active; inhibition, % at 10 µM; in the data active = inhibition above about 50%
PPC-1+TRAIL kill – kills PPC-1 cancer cells in the presence of TRAIL. cell killing (% activity), % at 4 µM or 5 µM. 0.41% of 220,000 active. PPC-1 cells + TRAIL, ATPLite viability luminescence;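 active = cell killing above 50% in the first pass at 4 µM, then a duplicate retest at 5 µM averaging 50% or more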;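 also: plate controls were cells with TRAIL plus DMSO for no effect and medium-only wells lacking cells for full effect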
SENP8 conf – confirmation of human SENP8 protease inhibitors; purified SENP8, Nedd8-AMC/pro-Nedd8 cleavage fluorescence, 30 min; inhibition, % at 25 µM; AID 624319; shares compounds with SENP8 block-1; 15% of 1,400 active; in the data active = inhibition mostly above about 39%, no sharp cut-off; inactive = mostly below about 34%
* hit, by the source's call; · = no result shown.

SMILES | SENP6 block | C8 TRAIL sens | SENP8 block-1 | SENP7 inh | SENP8 block-2 | PPC-1+TRAIL kill | SENP8 conf
CCc1c(-c2ccc(OC)cc2)ncn1Cc1cccc(-c2ccccc2)c1 | · | 5 | -2 | · | · | · | ·
Cc1ccc(CNS(=O)(=O)c2ccc(-n3cnnn3)c(C)c2)cc1 | 2 | 1 | 5 | -3 | 2 | · | ·
CC(C)C[C@H](NC(=O)c1[nH]cnc1C(=O)Nc1ccc(CNC(=O)OC(C)(C)C)cc1)C(=O)OCc1ccccc1 | -25 | 48 | 7 | -3 | -7 | -3 | ·
O=C(Nc1cccnc1)c1ccc(Cl)c(S(=O)(=O)N2CCCCC2)c1 | -2 | 7 | 7 | -11 | -4 | · | ·
OC(CNCCc1ccc(Cl)cc1)COc1cc(Cl)ccc1Cl (stereo not drawn) | 3 | -4 | 27 | 4 | -9 | · | ·
O=[N+]([O-])c1ccc(N/N=C/c2sc(N3CCOCC3)nc2-c2ccccc2)c(S(=O)(=O)Nc2ccccc2Cl)c1 | · | 25 | 46* | · | · | 36 | 30
CCCCS/C(N)=N/N=C/c1ccccc1O | -7 | 13 | -11 | 0 | 0 | -14 | ·
O=C(O)CCc1ccc(-c2ccc(Br)cc2)n1NC(=O)c1ccc([N+](=O)[O-])cc1 | -10 | -10 | 44* | 5 | 0 | 0 | 25
Cc1ccc(C(C)C)c(Oc2cnccn2)c1 | -17 | 0 | 23 | -1 | -7 | · | ·
Cn1ccnc1SCCNC(=O)CCc1nnc(CCc2ccccc2)o1 | 14 | 5 | 16 | 10 | 3 | -4 | ·
COC(=O)c1ccc(C)cc1C1CN=NC12Cc1cc(C)ccc1C2=O (stereo not drawn) | · | 8 | 57* | · | · | · | 33
CC(=O)C1=C(C)OC2(O)c3ccccc3C(=O)C12O (stereo not drawn) | 37 | -13 | 88* | 43 | 23 | 27 | 95*
CCN(CC)c1c(C)nc2ccc(C(=O)N3CCN(C(=O)c4ccco4)CC3)cn12 | · | -3 | 7 | · | · | · | ·
CC1=CC2=NC(=O)/C(=C\c3cc(C)n(-c4ccccc4F)c3C)C(=N)N2O1 | 8 | 15 | -67 | 1 | 5 | 18 | ·
COC(=O)C1=COC(OC2OC(CO)C(O)C(O)C2O)C2C1C=CC2(O)CO (stereo not drawn) | -19 | -13 | 41* | 4 | -10 | 10 | 5
CC1(C)C[C@H]2C3=CCC4[C@@]5(C)CC[C@H](O)[C@](C)(CO)C5CC[C@@]4(C)[C@]3(C)CC[C@@]2(C)[C@H](O)[C@@H]1O (stereo partly drawn) | -26 | 17 | 40* | -6 | -14 | · | 4
Cc1cccc(NS(=O)(=O)c2cc(C(=O)OCC(=O)Nc3cc(C)on3)ccc2C)c1 | 8 | 8 | 41* | 7 | 7 | -10 | 19
c1ccc(-c2nc(-c3ccccn3)nc(-c3ccccn3)n2)nc1 | -15 | 30 | 0 | -12 | -14 | 7 | ·
CCn1c(C)nc2cc(C(=O)NNS(=O)(=O)c3ccccc3F)ccc21 | -12 | -3 | 42* | -1 | 5 | 6 | -8
C[C@H]1CN([C@@H](C)CO)C(=O)CCCn2nncc2CO[C@@H]1CN(C)C(=O)c1ccc(N2CCN(C)CC2)cc1 | · | -2 | 50* | · | · | · | 0
COc1ccc(NC(=O)CN2CCc3ccccc3C2)cc1S(=O)(=O)N1CCOCC1 | 5 | 6 | 47* | -6 | -10 | 26 | 8
COc1ccccc1NC(=O)c1cn(C)c(=O)c2cc(OC)c(OC)cc12 | -9 | -9 | 42* | -10 | -7 | 7 | 63*
N=C1C(c2ccccc2)=C(O)CN1CCCO | -6 | -5 | 16 | 1 | -9 | 0 | ·
C[C@H]1CN([C@@H](C)CO)S(=O)(=O)c2ccc(/C=C/c3ccccc3)cc2O[C@H]1CN(C)C(=O)NC1CCCCC1 | · | 12 | -38 | · | · | · | ·
O=C(CCS(=O)(=O)Cc1ccccc1F)N1CCc2ccccc2C1 | 5 | 8 | 67* | 0 | 4 | 13 | 75*
SMILES | SENP6 block | C8 TRAIL sens | SENP8 block-1 | SENP7 inh | SENP8 block-2 | PPC-1+TRAIL kill | SENP8 conf
COc1ccccc1OCCCn1c(=O)oc2ccccc21 | -10 | -6 | 24 | 5 | -4 | 11 | ·
CCOC(=O)/C(C#N)=C\C=C1C=CN(C)C=C1 | 9 | 10 | 52* | 11 | 2 | 12 | 36
CC1=NN(c2ccccc2)C(=O)C1C(=S)SC1CC(=O)NC1=O (stereo not drawn) | · | -8 | 45* | · | · | · | 17
CCOC(=O)c1ccc(COc2ccc(C(C)C)cc2)o1 | -9 | -10 | -74 | 1 | -7 | 10 | ·
COc1ccccc1OCC(=O)NNC(=O)c1c(-c2ccccc2Cl)noc1C | -13 | 7 | -2 | -2 | -3 | · | ·
CC(=O)OC1=C(O)C(=O)c2ccccc2C1=O | 25 | · | · | 34 | 9 | · | ·
CCCCN(C)C(=O)c1sc(=O)n(Cc2c(C)cccc2C)c1C | · | 0 | -4 | · | · | · | ·
CCC(C)c1ccc(NC(=O)C2=CC=CN3CCS(=O)(=O)N=C23)cc1 (stereo not drawn) | -7 | 20 | 3 | 0 | -3 | · | ·
Cc1ccccc1-c1cnc(C(O)c2ccc(-c3ccccc3)cc2)[nH]1 (stereo not drawn) | · | 6 | 41* | · | · | · | 20
COC(=O)Cc1c(C)[nH]n(-c2cc(Cl)cc(Cl)c2)c1=O | 17 | -1 | 59* | 13 | 0 | 0 | 12
COc1ccc(C(=O)Nc2ccc3c(c2)C(=O)c2ccccc2C3=O)cc1OC | -12 | -11 | 20 | 6 | 5 | -11 | ·
CCCC(=O)Nc1nc(-c2ccccc2)ns1 | -6 | 12 | 13 | -2 | 0 | 31 | ·
CC(=O)Nc1cccc(C(=O)N/N=C/c2c[nH]c3ccccc23)c1 | -32 | -5 | -88 | 1 | -9 | · | ·
CCN(C(=O)c1cn(C)c(=O)c2cc(OC)c(OC)cc12)c1cc(OC)ccc1OC | -13 | 5 | 43* | 0 | -1 | 3 | 13
CCOc1ccc(NC(=S)Nc2cc(OC)c(Cl)cc2OC)cc1 | 11 | 8 | 44* | 9 | 1 | 21 | 7
O=[N+]([O-])c1ccc(N2CCCCC2)cc1NCCOc1ccccc1 | -3 | 18 | 40* | -2 | -10 | -16 | 20
CC1CCCCN1CCCNC(=O)CN1C(=O)c2cccnc2Oc2ccccc21 (stereo not drawn) | -4 | -26 | 3 | -6 | 4 | · | ·
O=C(Nc1ccc(Cl)cc1)c1ccc(CN2CCc3ccccc3C2)cc1 | 14 | 29 | 47* | 11 | -2 | · | 25
Cc1cccc(C(=O)NC2C(=O)NNC2c2ccc(Cl)cc2)c1 (stereo not drawn) | 19 | -1 | 44* | 14 | -2 | 0 | 22
CCOc1ccccc1NC1=C(Cl)C(=O)N(Cc2ccccc2)C1=O | -12 | 2 | 41* | -9 | -4 | -3 | 17
O=C(Cn1nc(Cc2ccncc2)c2ccccc2c1=O)N1CCc2ccccc2C1 | 31 | -4 | 84* | 10 | 12 | 4 | 94*
Cc1cc(C)cc(NC(=O)Cn2c(SCc3cc(C)ccc3C)nc3ccncc32)c1 | · | · | · | · | · | 9 | ·
COc1ccc(S(=O)(=O)NC(C)CCc2ccccc2)cc1 (stereo not drawn) | 7 | -6 | 18 | 1 | 4 | 20 | ·
CCc1ccc(OCC(=O)Nc2ccc3c(c2)OCCO3)cc1 | 22 | -6 | 15 | -1 | 0 | · | ·
